Assay outcomes: PubChem, National Center for Advancing Translational Sciences (NCATS)
Rows were chosen to be rich in hits. Some 11% of all compounds tested hit in one or more screens of this group.
L3MBTL1 inh – L3MBTL1 (human) inhibition; AlphaScreen L3MBTL1–H3K9me1 peptide binding; Potency, µM (top dose mostly 57.1 µM), without a hit: at the top dose activity, negative = inhibition, hits mostly inhibitors; 0.66% of 230,000 active; AID 485360; further: potency means the concentration at half of the fitted maximal effect; on the % scale 0 is the no-effect control and ±100 the full control effect; nearly all actives have a fitted effect of over 60% in size
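Read-out is AlphaScreen signal from streptavidin donor and nickel chelate acceptor beads (10 ug/mL final each) bridging L3MBTL1 (50 nM) and biotinylated K9-monomethylated H3(1-15) peptide (75 nM), after 30 min compound exposure at room temperature.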
BAZ2B block – BAZ2B (human) inhibition. Q9UIF8. AlphaScreen BAZ2B-H3K14Ac peptide displacement. Potency, µM (titrated, usually from 114 µM), for the others: at the highest dose activity change, negative = inhibition, actives largely listed as inhibitors. 4.4% of 360,000 active; further: potency means the concentration at half of the fitted maximal effect; on the % scale 0 is the no-effect control and ±100 the full control effect; nearly all actives have a fitted effect of over 60% in size
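AlphaScreen displacement of biotin-H3(5-23)K14Ac peptide (50 nM final) from BAZ2B (50 nM final) in PBS pH 7.4, 0.01% Tween-20; complex preformed 30 min RT, then compounds (top 110 uM) 30 min RT, beads 20 min dark.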
PI5P4Ka inh – blocks human PI5P4K alpha kinase activity. 1.2% of 330,000 active. max response, %. PI5P4Kalpha enzyme, ADP-Glo luminescence, 60 min; stronger effect = lower value. P48426. AID 652105; active means max response of -50% or lower; inconclusive means between -30% and -50%; inactive means -30% or higher; further: value at the top dose of about 77 µM; on the % scale 0 is the no-effect control and ±100 the full control effect
Target sequence (P48426 whole entry, looked up): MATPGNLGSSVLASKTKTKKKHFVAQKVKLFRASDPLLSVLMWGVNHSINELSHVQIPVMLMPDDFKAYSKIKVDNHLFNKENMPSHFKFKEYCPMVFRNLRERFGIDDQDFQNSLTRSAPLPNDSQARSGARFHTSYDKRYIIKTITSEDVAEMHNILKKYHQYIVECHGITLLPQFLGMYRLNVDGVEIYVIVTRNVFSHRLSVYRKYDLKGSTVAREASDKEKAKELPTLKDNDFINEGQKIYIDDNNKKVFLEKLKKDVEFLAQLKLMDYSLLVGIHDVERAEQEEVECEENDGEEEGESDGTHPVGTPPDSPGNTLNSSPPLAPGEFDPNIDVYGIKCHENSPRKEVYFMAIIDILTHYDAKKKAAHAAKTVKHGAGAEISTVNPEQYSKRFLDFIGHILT
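qHTS, 1536-well: enzyme/substrate mix, compound by pin tool, 5 microM ATP final; RT 60 min; ADP-Glo reagents 1 (45 min) then 2 (30 min); luminescence.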
JMJD2A Tudor inh – inhibitors of human JMJD2A Tudor domain; O75164; AlphaScreen JMJD2A-Tudor / H3K4me3 peptide binding; Potency, µM (doses to about 114 µM), inactives show at the top dose activity change, negative = inhibition, usual class: inhibitors; 4.4% of 390,000 active; AID 504339; further: potency means the concentration at half of the fitted maximal effect; on the % scale 0 is the no-effect control and ±100 the full control effect; nearly all actives have a fitted effect of over 50% in size
HP1b binding inh – blocks HP1-beta chromodomain binding to methylated histone tails; P83916; AlphaScreen HP1-beta / biotin-H3K9me3 peptide binding; Potency, µM (top dose mostly 114 µM), without a hit: at the top dose activity change, negative = inhibition, actives largely listed as inhibitors; 0.56% of 390,000 active; AID 540317; further: potency means the concentration at half of the fitted maximal effect; nearly all actives have a fitted effect of over 70% in size
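AlphaScreen: HP1-beta (50 nM) preformed 30 min with biotin-H3(1-18)K9me3 peptide (50 nM) in PBS pH 7.4, 0.01% Tween-20. Compound added for 30 min at RT, then streptavidin donor/nickel chelate acceptor beads (10 ug/mL) for 30 min.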
G9a block – G9a (human) methyltransferase inhibition. Q96KQ7. G9a H3K9 monomethylation, AlphaScreen, 2 h. Potency, µM (titrated, usually from 102 µM), inactives show at the highest dose activity, negative = inhibition, hits mostly inhibitors. 8.8% of 350,000 active; further: potency means the concentration at half of the fitted maximal effect; on the % scale 0 is the no-effect control and ±100 the full control effect; nearly all actives have a fitted effect of over 75% in size
Target sequence (Q96KQ7 913-1193 limits assumed): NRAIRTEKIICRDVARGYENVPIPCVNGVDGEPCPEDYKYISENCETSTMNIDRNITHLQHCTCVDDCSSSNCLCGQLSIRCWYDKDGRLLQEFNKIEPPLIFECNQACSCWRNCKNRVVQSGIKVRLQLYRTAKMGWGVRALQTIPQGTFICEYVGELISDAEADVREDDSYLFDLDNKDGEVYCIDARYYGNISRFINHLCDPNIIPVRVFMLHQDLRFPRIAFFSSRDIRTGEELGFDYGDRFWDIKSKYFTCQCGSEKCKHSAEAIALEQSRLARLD
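Methyltransferase reactions run at room temperature for 2 h (20 nM enzyme, 500 nM biotin-H3K9 peptide, 20 uM SAM) after a 15 min compound preincubation; product detected by AlphaScreen beads and anti-H3K9me1 antibody.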
An asterisk follows results filed as active; [ ] = another dose, or the depositor's remark. Unless noted, the call rests on the fitted dose curve; in most records, active means well fitted inhibition curve with a large enough effect; inconclusive means small, poorly fitted or top-dose-only effect; inactive means no such curve, though single readings can be large or run the other way.

`C/C(=N\NC(=S)Nc1ccccc1)C1Cc2ccccc2C(=O)O1` (stereo unspecified) gave BAZ2B block inconclusive, PI5P4Ka inh -0.6, JMJD2A Tudor inh -33.8% and HP1b binding inh -5.2%.
Screening COc1ccc(Br)cc1CN(C)CC(=O)Nc1cccc(S(=O)(=O)N2CCCC2)c1 returned L3MBTL1 inh -7.9%, PI5P4Ka inh -1.2, JMJD2A Tudor inh 25.1µM* and HP1b binding inh inconclusive.
For CC(=O)NN1C(=O)/C(=C\c2ccc(Cl)cc2)SC1=S the results were L3MBTL1 inh 7.3%, BAZ2B block -2.0%, PI5P4Ka inh -7.5, JMJD2A Tudor inh -5.7% and HP1b binding inh 16.0%.
For CN(C)CCNC(=O)c1ccc2c(c1)N(Cc1c(F)cccc1Cl)C(=O)c1ccccc1S2 the results were JMJD2A Tudor inh inconclusive, HP1b binding inh -4.7% and G9a block 15.8µM*.
`O=C(Nc1ccncc1)Nc1cccc(Cl)c1` gave BAZ2B block -2.9%, PI5P4Ka inh 14.5, JMJD2A Tudor inh -6.0% and HP1b binding inh 46.1%.
Screening CS(=O)(=O)Nc1c(O)ccc2c1CCCC2C1=NCCN1 (stereo unspecified) returned G9a block 22.0%[59 µM].
For O=C(Nc1ccc(F)cc1)c1nc[nH]c1C(=O)Nc1ccccc1[N+](=O)[O-] the results were L3MBTL1 inh -14.9%, BAZ2B block -38.0%, PI5P4Ka inh 0.7, JMJD2A Tudor inh -20.7%, HP1b binding inh 35.8% and G9a block -30.8%.
`CCCOc1ccc(NC(=O)CC2C(=O)N(c3cccc(C)c3)C(=O)N2CCc2ccncc2)cc1` (stereo unspecified) gave BAZ2B block -17.4%, JMJD2A Tudor inh -17.9%, HP1b binding inh 29.3% and G9a block inconclusive.
`COc1ccccc1/C=C1\SC(=S)N(NS(=O)(=O)c2ccc(C)cc2)C1=O` gave BAZ2B block 50.1µM*, PI5P4Ka inh inconclusive, JMJD2A Tudor inh inconclusive, HP1b binding inh -17.8% and G9a block inconclusive.
Screening CCc1cccc(NC(=O)Cn2c(=O)c(C(F)(F)F)nc3ccccc32)c1 returned BAZ2B block 4.1%, JMJD2A Tudor inh -2.6%, HP1b binding inh 15.9% and G9a block -0.2%[59 µM].
`Cc1cc2ncn(-c3ncccc3[N+](=O)[O-])c2cc1C` gave BAZ2B block 89.1µM*, PI5P4Ka inh -13.6, JMJD2A Tudor inh inconclusive, HP1b binding inh -2.1% and G9a block 11.2µM*.
For Cc1cccc(OCCCC(=O)Nc2ccc(N3CCOCC3)cc2)c1 the results were BAZ2B block -5.6%, JMJD2A Tudor inh -26.2%, HP1b binding inh -7.2% and G9a block 12.6µM*.
For Cc1cccc(C)c1OC(=O)CSc1nnc(-c2ccc3c(c2)OCO3)o1 the results were BAZ2B block 1.7%, JMJD2A Tudor inh -8.6%, HP1b binding inh 12.8% and G9a block -8.4%[59 µM].
`CCCCOc1ccc(C(=O)Nc2nnc3n2CCS3)cc1` gave BAZ2B block 3.9%, JMJD2A Tudor inh -13.5%, HP1b binding inh 17.9%[57 µM] and G9a block 60.0%[59 µM].
Screening CCn1c2ccccc2c2cc(NC(=O)c3coc(=O)c(Br)c3)ccc21 returned L3MBTL1 inh -2.7%, BAZ2B block -10.7% and G9a block 7.08µM*.
For [O-][N+]1=C(c2cccs2)CN(O)C1 the results were L3MBTL1 inh 1.6%, BAZ2B block inconclusive, PI5P4Ka inh -0.1, JMJD2A Tudor inh -14.5%, HP1b binding inh 21.5% and G9a block 15.3%.
COC(=O)c1cccc(NC(=O)CSc2nc(=O)cc(N)n2-c2ccccc2)c1 was read as BAZ2B block 56.2µM*, PI5P4Ka inh 0.0, JMJD2A Tudor inh -22.3%, HP1b binding inh -11.3% and G9a block inconclusive.
COc1ccc(Cl)cc1NC(=O)C1CCN(S(=O)(=O)c2ccc3c(c2)CC(C)N3C(C)=O)CC1 (stereo unspecified) was read as BAZ2B block -2.1%, JMJD2A Tudor inh -9.9%, HP1b binding inh 27.0% and G9a block 4.4%[59 µM].
CC1=CC(c2ccccc2)n2nc(N3C(=O)C4CC=CCC4C3=O)nc2N1 (stereo unspecified) was read as L3MBTL1 inh 5.0%, BAZ2B block -35.0%, PI5P4Ka inh 0.7, JMJD2A Tudor inh -32.8%, HP1b binding inh 22.8% and G9a block 25.1µM*.
`COc1cc(-c2cc(C(=O)Nc3ccccc3N3CCOCC3)c3ccccc3n2)cc(OC)c1OC` gave L3MBTL1 inh -2.0%, BAZ2B block -16.3%, PI5P4Ka inh -0.3, JMJD2A Tudor inh -23.8%, HP1b binding inh 31.4% and G9a block 0.5%.
`Cc1ccc(Cl)cc1N1CCN(Cc2nc3ccsc3c(=O)[nH]2)CC1` gave BAZ2B block -37.4%, PI5P4Ka inh 0.7, JMJD2A Tudor inh -25.3%[11.4 µM], HP1b binding inh -16.6% and G9a block 2.82µM*.
For C/C(CCC1CC(C)OC1=O)=N/Nc1nc(-c2ccccc2)cs1 (stereo unspecified) the results were L3MBTL1 inh -12.0%, BAZ2B block inconclusive, PI5P4Ka inh 5.1, JMJD2A Tudor inh inconclusive, HP1b binding inh -33.2% and G9a block 8.91µM*.
COC(=O)c1ccc(Cl)cc1NC(=O)Nc1nnc(N(C)Cc2ccccc2)s1 was read as BAZ2B block 4.0%, JMJD2A Tudor inh 17.5%, HP1b binding inh 74.2% and G9a block -18.1%[59 µM].
For Cc1nc2ccccc2n1CCc1nc2c3ccccc3nc(SCc3ccc(F)cc3)n2n1 the results were BAZ2B block -1.2%, JMJD2A Tudor inh -9.3%, HP1b binding inh 26.8% and G9a block 4.7%[59 µM].
`O=C(Nc1ccccc1N1CCOCC1)c1cc(-c2ccco2)nc2ccccc12` gave BAZ2B block 50.1µM*, PI5P4Ka inh inconclusive, JMJD2A Tudor inh inconclusive, HP1b binding inh inconclusive and G9a block inconclusive.
For COc1cc2c(cc1OC)C1=C(C#N)CC/C(=N\S(=O)(=O)c3ccccc3)N1CC2 the results were L3MBTL1 inh -1.2%, BAZ2B block -5.4%, PI5P4Ka inh -2.3, JMJD2A Tudor inh -30.3%, HP1b binding inh 29.1% and G9a block 79.4µM*.
COc1ccc(CNc2ncncc2-c2c(C)noc2C)c(OC)c1 was read as G9a block -6.7%[0.501 µM].
